# Where “and” joins values, the source holds several entries; their conditions need not be identical. Equal values may be shown once. The panel holds about 79,000 compounds, 15% with a hit somewhere; the sample as a whole holds those more often. Unmarked numbers belong to inactive results. Calls of active or inactive are those of the source. Cut-off read from the data, not from the text of the source: active = growth inhibition above about 70%; inactive = the rest.
# Test: NCI Yeast Anticancer Drug Screen. Data for the sgs1 mgt1 strain (AID 161);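 note: 0% = growth of cultures given vehicle only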
# Conditions: S. cerevisiae sgs1 mgt1 strain, stronger effect = higher value; at 50.0 µM unless noted
# Procedure, shortened: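 Growth of a repair-deficient yeast mutant was monitored after compound treatment and expressed as inhibition relative to vehicle-treated cultures.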
row,SMILES,growth inhibition
1,Nc1ncnc2c1ncn2C1OC(C(O)CO)C(O)C1O (stereo not given),-4.2% and -6.85%
2,CCCCCCCCCC(=O)N=C(C(N)=O)C(N)=O,38.5%
3,C#CCOC(=O)c1ccccc1,0.6%
4,CNC(=S)C#N,-15.3%
5,O=P(O)(O)c1ccc(-c2ccc(I)cc2)cc1,7.45%
6,CCOC(=O)N/N=C/c1ccccc1C,-6.9%
7,NC(=O)N/N=C/c1ccc([N+](=O)[O-])cc1,-6.55%
8,COc1ccc(C)cc1S(=O)(=O)c1ccc(Cl)cc1[N+](=O)[O-],2%
9,COC(=O)OCCOC(=O)OC,-8.45%
10,O=C(O)CC(c1ccccc1)C(CC(=O)O)c1ccccc1 (stereo not given),17.6%
11,Cc1c(NC(=O)CSC(=S)N(C)C)c(=O)n(-c2ccccc2)n1C,-18.4%
12,NC(=O)c1ccccc1OC(=O)Nc1ccc(F)c([N+](=O)[O-])c1,12.4%
13,COc1ccc(CC(C)NN)cc1 (stereo not given),50.2%
14,O=[N+]([O-])c1ccc(NN=C2CCCCC2)c([N+](=O)[O-])c1,1.8%
15,CCCCOC(=O)C(C)OC(=O)C(C)Oc1cc(Cl)c(Cl)cc1Cl (stereo not given),0.3%
16,CC(=O)Oc1c(C)c2c(c3ncccc13)OC(C)C2 (stereo not given),32.4%
17,NNC(=O)CCC(=O)O,1.7%
18,Nc1nc(Cl)c(N)c(NCC2(CO)CC(Cc3ccccc3)C2)n1 (stereo not given),18.9%
19,CC1(C)OCC(N)[C@@H](O)CO1 (stereo not given in full),13.3%
20,Cc1ccc(Cl)cc1NC(=O)c1ccccc1,-8.5%

row,SMILES,growth inhibition
1,COC(=O)/C=C(/Sc1nc(Cl)c(Cl)nc1N)C(=O)OC (tested in a mixture with another compound),10.7%
2,C=C1C=C2CCC3C(CCC4(C)C(C(C)CCCC(C)C)CCC34)C2(C)CC1 (stereo not given),84.9% (active)
3,Nc1cc2c(cc1[N+](=O)[O-])-c1ccc(Cl)cc1C2=O,1.45%
4,O=C1c2ccccc2C(=O)c2cc3nc4c5ccccc5c5ccccc5c4nc3cc21,-27.2%
5,CCCCOC(=O)c1ccccc1C(=O)Nc1ccccc1,2%
6,NC(=O)NCCCC(N)C(=O)O (stereo not given),-5.85% and -13.1%
7,CCOC(OCC)c1cc(=O)[nH]c(NC(C)=O)n1,10%
8,CS/C(=N\c1nccs1)NC(=O)c1cccc(Cl)c1,30.2%
9,O=C(Nc1ccc(Cl)cc1)C(Cl)C(Cl)c1ccc(Cl)cc1 (stereo not given),-7.65%
10,FC(F)(F)c1ccc2ccc3ccc(Cl)cc3c2c1,-4.3%
11,O=C1C2C(c3ccccc3)NC(c3ccccc3)C1C(c1ccccc1)NC2c1ccccc1 (stereo not given),-35.6%
12,CC(=O)CC(C[N+](=O)[O-])c1ccccc1 (stereo not given),-4.65%
13,CCOC(=O)c1oc2cc(O)ccc2c(=O)c1-c1ccc(OC)c(OC)c1,16.3%
14,COc1ccc2nc3cccc([N+](=O)[O-])c3c(NC(C)CN(C)C)c2c1 (stereo not given),54.1%
15,Cc1cc(Cl)cc2c1OC(C)OC2=O (stereo not given),-17.6%
16,CSc1nc(N)c2cnn(Cc3ccccc3)c2n1,34%
17,CCOC(=O)Cc1ccc2ccccc2c1,-1.95%
18,C/C(=N\NC(N)=O)C1(O)CCCCC1,-17.3%
19,CCC(C)C(O)C(C)C (stereo not given),-15.6%
20,N#CCN(CC#N)C1CC=CCC1N(CC#N)CC#N (stereo not given),-30.2%

# Test: NCI Yeast Anticancer Drug Screen. Data for the cln2 rad14 strain (AID 165);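 note: 0% = growth equal to vehicle treated cultures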
# Conditions: S. cerevisiae cln2 rad14 strain, stronger effect = higher value; at 50.0 µM unless noted
# Procedure, shortened: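 Readout is yeast growth inhibition versus vehicle-treated controls, using a strain with cln2 and rad14 alterations exposed to compound.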
row,SMILES,growth inhibition
1,Nc1ncnc2c1ncn2C1OC(C(O)CO)C(O)C1O (stereo not given),-81.3% and 10.2%
2,CCCCCCCCCC(=O)N=C(C(N)=O)C(N)=O,3.75%
3,C#CCOC(=O)c1ccccc1,-24.2%
4,CNC(=S)C#N,11.9%
5,O=P(O)(O)c1ccc(-c2ccc(I)cc2)cc1,22.2%
6,CCOC(=O)N/N=C/c1ccccc1C,25.2%
7,NC(=O)N/N=C/c1ccc([N+](=O)[O-])cc1,-24.1%
8,COc1ccc(C)cc1S(=O)(=O)c1ccc(Cl)cc1[N+](=O)[O-],-12.7%
9,COC(=O)OCCOC(=O)OC,18.1%
10,O=C(O)CC(c1ccccc1)C(CC(=O)O)c1ccccc1 (stereo not given),17.2%
11,Cc1c(NC(=O)CSC(=S)N(C)C)c(=O)n(-c2ccccc2)n1C,6.75%
12,NC(=O)c1ccccc1OC(=O)Nc1ccc(F)c([N+](=O)[O-])c1,-1.95%
13,COc1ccc(CC(C)NN)cc1 (stereo not given),95.7% (active)
14,O=[N+]([O-])c1ccc(NN=C2CCCCC2)c([N+](=O)[O-])c1,-39.6%
15,CCCCOC(=O)C(C)OC(=O)C(C)Oc1cc(Cl)c(Cl)cc1Cl (stereo not given),16.9%
16,CC(=O)Oc1c(C)c2c(c3ncccc13)OC(C)C2 (stereo not given),19.1%
17,NNC(=O)CCC(=O)O,-3.6%
18,Nc1nc(Cl)c(N)c(NCC2(CO)CC(Cc3ccccc3)C2)n1 (stereo not given),7.6%
19,CC1(C)OCC(N)[C@@H](O)CO1 (stereo not given in full),-26.2%
20,Cc1ccc(Cl)cc1NC(=O)c1ccccc1,-28.9%

row,SMILES,growth inhibition
1,COC(=O)/C=C(/Sc1nc(Cl)c(Cl)nc1N)C(=O)OC (tested in a mixture with another compound),-4.3%
2,C=C1C=C2CCC3C(CCC4(C)C(C(C)CCCC(C)C)CCC34)C2(C)CC1 (stereo not given),60.6%
3,Nc1cc2c(cc1[N+](=O)[O-])-c1ccc(Cl)cc1C2=O,7.5%
4,O=C1c2ccccc2C(=O)c2cc3nc4c5ccccc5c5ccccc5c4nc3cc21,-37.6%
5,CCCCOC(=O)c1ccccc1C(=O)Nc1ccccc1,2.1%
6,NC(=O)NCCCC(N)C(=O)O (stereo not given),-2.4% and 2.9%
7,CCOC(OCC)c1cc(=O)[nH]c(NC(C)=O)n1,-11.9%
8,CS/C(=N\c1nccs1)NC(=O)c1cccc(Cl)c1,18.8%
9,O=C(Nc1ccc(Cl)cc1)C(Cl)C(Cl)c1ccc(Cl)cc1 (stereo not given),-22.4%
10,FC(F)(F)c1ccc2ccc3ccc(Cl)cc3c2c1,-10.4%
11,O=C1C2C(c3ccccc3)NC(c3ccccc3)C1C(c1ccccc1)NC2c1ccccc1 (stereo not given),-18.1%
12,CC(=O)CC(C[N+](=O)[O-])c1ccccc1 (stereo not given),-28.5%
13,CCOC(=O)c1oc2cc(O)ccc2c(=O)c1-c1ccc(OC)c(OC)c1,3.45%
14,COc1ccc2nc3cccc([N+](=O)[O-])c3c(NC(C)CN(C)C)c2c1 (stereo not given),64.3%
15,Cc1cc(Cl)cc2c1OC(C)OC2=O (stereo not given),-5.6%
16,CSc1nc(N)c2cnn(Cc3ccccc3)c2n1,8.95%
17,CCOC(=O)Cc1ccc2ccccc2c1,1.2%
18,C/C(=N\NC(N)=O)C1(O)CCCCC1,4.45%
19,CCC(C)C(O)C(C)C (stereo not given),13.6%
20,N#CCN(CC#N)C1CC=CCC1N(CC#N)CC#N (stereo not given),-20.8%

# Source: PubChem BioAssay (NCI)
